This passage reports composite z-score and z-score results from PubChem BioAssay.

Activity calls are given as the source filed them.

The nature of experiment [1]: binders of probe aFSTL3 on microarray, primary screen, stem cell growth factor project, biochemical, small-molecule microarray, fluorescence 635/667 (AID 1064).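 Note: measures binding of the biotinylated anti-FSTL3 antibody to printed compounds.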 The conditions noted are these: higher = more signal.
A short description of experiment [2]: binders from COS7 lysate, DM2A8 probe, primary screen, torsin A project, cell lysate, small-molecule microarray, fluorescence 635/667 (AID 1065). The conditions noted are these: higher = more signal, COS7 lysate expressing mutant human TOR1A.
A short description of experiment [3]: binders of probe aFGF2 on microarray, primary screen, stem cell growth factor project, biochemical, small-molecule microarray, fluorescence 635/667 (AID 1067).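 Note: measures binding of biotinylated aFGF2 protein to printed compounds on slides; z-score merges feature fluorescence and signal-to-noise across triplicate slides.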 Particulars: higher = more signal.
Experiment [4] is described as follows: binders of probe aFGF10 on microarray, primary screen, stem cell growth factor project, biochemical, small-molecule microarray, fluorescence 635/667 (AID 1071).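 Note: score merges 667 nm spot intensity and signal to noise from triplicate slides.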 The conditions noted are these: higher = more signal.
For experiment [5], the target named is Neurogenic locus notch homolog protein 2 (Homo sapiens) (UniProt Q04721). Description: Notch2 binders on small-molecule microarrays, primary screen, biochemical, small-molecule microarray, 635 nm fluorescence, stem cell growth factors (AID 1073). The conditions noted are these: Notch2 binding, higher = more signal.
Sequence of Neurogenic locus notch homolog protein 2 (Homo sapiens) (Q04721 whole entry, looked up, canonical isoform): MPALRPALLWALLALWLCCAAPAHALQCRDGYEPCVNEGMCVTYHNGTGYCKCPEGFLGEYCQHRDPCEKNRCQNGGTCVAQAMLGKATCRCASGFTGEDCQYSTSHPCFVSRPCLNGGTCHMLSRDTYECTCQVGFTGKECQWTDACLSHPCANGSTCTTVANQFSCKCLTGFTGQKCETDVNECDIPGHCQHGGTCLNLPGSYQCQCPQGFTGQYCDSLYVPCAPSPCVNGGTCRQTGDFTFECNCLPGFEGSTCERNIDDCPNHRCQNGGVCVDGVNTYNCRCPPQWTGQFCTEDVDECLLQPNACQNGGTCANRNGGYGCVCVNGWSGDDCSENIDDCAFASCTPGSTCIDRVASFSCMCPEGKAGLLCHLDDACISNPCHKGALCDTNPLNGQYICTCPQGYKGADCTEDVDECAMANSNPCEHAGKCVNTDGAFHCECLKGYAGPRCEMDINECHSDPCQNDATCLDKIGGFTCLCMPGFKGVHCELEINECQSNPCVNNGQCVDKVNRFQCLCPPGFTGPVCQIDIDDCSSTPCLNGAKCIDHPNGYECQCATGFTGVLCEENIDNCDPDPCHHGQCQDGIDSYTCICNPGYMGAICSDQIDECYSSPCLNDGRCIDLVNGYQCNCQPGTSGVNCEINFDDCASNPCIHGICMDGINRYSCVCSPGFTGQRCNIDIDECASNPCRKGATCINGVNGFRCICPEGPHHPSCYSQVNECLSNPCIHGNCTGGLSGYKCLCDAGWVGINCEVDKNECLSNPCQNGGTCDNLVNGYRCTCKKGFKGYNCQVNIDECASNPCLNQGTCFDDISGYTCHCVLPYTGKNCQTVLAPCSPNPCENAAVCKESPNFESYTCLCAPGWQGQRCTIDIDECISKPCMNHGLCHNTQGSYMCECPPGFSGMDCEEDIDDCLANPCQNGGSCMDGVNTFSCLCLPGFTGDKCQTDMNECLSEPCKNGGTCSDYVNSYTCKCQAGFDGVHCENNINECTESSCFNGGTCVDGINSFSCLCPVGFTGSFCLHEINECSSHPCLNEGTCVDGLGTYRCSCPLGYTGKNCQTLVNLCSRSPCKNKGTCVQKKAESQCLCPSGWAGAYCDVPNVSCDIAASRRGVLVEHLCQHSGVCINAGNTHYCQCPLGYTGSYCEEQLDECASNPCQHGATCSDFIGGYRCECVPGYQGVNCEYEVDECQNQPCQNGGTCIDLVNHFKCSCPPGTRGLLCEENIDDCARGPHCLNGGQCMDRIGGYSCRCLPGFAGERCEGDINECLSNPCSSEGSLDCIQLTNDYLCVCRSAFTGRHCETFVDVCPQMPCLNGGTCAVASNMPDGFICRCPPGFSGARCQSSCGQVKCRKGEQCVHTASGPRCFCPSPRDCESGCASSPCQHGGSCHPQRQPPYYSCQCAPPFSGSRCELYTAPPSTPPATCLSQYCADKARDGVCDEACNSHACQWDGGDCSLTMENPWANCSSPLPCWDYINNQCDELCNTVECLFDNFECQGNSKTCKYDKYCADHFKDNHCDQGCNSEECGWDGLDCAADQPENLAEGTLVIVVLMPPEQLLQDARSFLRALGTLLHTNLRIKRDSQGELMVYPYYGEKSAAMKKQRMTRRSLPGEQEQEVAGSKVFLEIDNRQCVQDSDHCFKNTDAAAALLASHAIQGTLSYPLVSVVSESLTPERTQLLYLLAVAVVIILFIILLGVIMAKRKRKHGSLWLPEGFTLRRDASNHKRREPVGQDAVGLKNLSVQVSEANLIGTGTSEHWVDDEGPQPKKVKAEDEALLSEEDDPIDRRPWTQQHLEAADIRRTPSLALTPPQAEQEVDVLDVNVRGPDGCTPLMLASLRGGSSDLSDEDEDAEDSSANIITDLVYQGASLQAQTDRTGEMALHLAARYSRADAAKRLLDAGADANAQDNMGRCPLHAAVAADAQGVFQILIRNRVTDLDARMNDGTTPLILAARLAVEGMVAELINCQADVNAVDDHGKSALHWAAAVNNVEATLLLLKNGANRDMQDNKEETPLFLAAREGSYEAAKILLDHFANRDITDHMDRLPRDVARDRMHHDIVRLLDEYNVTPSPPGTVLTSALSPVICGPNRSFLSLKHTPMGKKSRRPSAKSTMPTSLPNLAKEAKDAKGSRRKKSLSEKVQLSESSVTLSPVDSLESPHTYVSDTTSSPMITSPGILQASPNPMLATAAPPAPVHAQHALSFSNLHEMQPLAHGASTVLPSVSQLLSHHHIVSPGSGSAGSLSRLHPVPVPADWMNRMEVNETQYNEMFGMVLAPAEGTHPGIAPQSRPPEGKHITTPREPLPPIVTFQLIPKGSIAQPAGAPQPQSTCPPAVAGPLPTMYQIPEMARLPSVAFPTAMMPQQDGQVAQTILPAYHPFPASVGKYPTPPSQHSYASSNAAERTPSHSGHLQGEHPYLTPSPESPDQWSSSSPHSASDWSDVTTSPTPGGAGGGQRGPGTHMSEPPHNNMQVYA
The target in experiment [6] is Pro-neuregulin-1, membrane-bound isoform (Homo sapiens) (UniProt Q02297). Description: NRG1 binders on small-molecule microarrays, primary screen, psychiatric disease protein project, biochemical, small-molecule microarray, fluorescence 635/667 (AID 1075).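 Note: score combines 667 nm spot fluorescence with signal to noise.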 Particulars: NRG1 binding, 635 nm fluorescence, higher = more signal.
Sequence of Pro-neuregulin-1, membrane-bound isoform (Homo sapiens) (Q02297 whole entry, looked up, the tested form may be a part, canonical isoform): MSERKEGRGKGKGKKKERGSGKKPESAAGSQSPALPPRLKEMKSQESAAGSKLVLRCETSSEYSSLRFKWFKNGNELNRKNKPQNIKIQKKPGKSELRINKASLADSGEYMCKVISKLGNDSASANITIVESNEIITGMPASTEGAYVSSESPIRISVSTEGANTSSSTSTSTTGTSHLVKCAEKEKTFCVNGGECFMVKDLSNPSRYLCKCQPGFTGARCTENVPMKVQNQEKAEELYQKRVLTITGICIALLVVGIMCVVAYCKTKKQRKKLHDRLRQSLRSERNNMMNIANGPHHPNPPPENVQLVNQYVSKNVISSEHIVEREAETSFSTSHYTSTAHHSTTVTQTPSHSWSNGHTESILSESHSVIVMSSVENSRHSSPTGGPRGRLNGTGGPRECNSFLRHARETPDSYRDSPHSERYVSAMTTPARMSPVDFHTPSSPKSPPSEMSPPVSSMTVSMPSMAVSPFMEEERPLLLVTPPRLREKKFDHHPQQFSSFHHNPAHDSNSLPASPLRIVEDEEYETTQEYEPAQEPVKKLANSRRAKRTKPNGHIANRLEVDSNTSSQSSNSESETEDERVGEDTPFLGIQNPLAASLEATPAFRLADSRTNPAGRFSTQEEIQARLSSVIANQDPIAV
The subject of experiment [7] is Neuregulin-1 EGF-like domain. Description: binders of neuregulin-1 EGF-like domain, primary screen, biochemical, small-molecule microarray, 635 nm fluorescence (AID 1081).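 Note: binding of the protein to compounds printed on small-molecule microarray slides.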 Particulars: small-molecule microarray binding, higher = more signal.
Experiment [8] can be described thus: FRG1 promoter luciferase signal modulators, primary screen, FRG1 inhibition for FSHD, cell-based, C2C12 myotubes, firefly/Renilla luciferase, luminescence (AID 1084). The conditions noted are these: higher = more signal, called active from +8 up or from −8 down.
Experiment [9] in a line: binders of probe aFST on microarray, primary screen, stem cell growth factor project, biochemical, small-molecule microarray, fluorescence 635/667 (AID 1086).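 Note: score merges 667 nm fluorescence with signal-to-noise of each printed compound spot.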 Particulars: higher = more signal.
Experiment [10] in a line: binders of probe aHhip on microarray, primary screen, stem cell growth factor project, biochemical, small-molecule microarray, fluorescence 635/667 (AID 1087).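 Note: score merges spot fluorescence at 667nm with spot signal to noise ratio.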 The conditions noted are these: higher = more signal.
In experiment [11] the test system is PRMT1 (protein arginine N-methyltransferase 1). The experiment can be described thus: PRMT1 binders on small-molecule microarrays, primary screen, biochemical, small-molecule microarray, 635 nm fluorescence (AID 1088).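 Note: binding of Prmt1 protein to compounds spotted on small-molecule microarray slides.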 Particulars: small-molecule microarray binding, higher = more signal.
Experiment [12] can be described thus: yeast growth modulation, basal conditions, primary screen, YJM789 clinical isolate, OD600, 24 h (AID 1089).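 Note: growth of clinical yeast isolate S. cerevisiae YJM 789 seeded 1000 cells per well; test concentration not given here.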 Particulars: S. cerevisiae YJM789 growth, higher = more signal, called active from +8 up or from −8 down.
Experiment [13] is described as follows: fission yeast growth modulation, primary screen, strain 972, OD600, 24 h, no modulator (AID 1090).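 Note: basal condition with compound alone and no growth modifier present; test concentration not given here.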 The conditions noted are these: S. pombe 972 growth, higher = more signal, called active from +8 up or from −8 down.
The nature of experiment [14]: S. cerevisiae growth modulation with rapamycin, primary screen, strain BY4716, OD600, 96 h (AID 1091). Note: test concentration not given here. Particulars: higher = more signal, called active from +8 up or from −8 down.
Experiment [15] deals with Torsin-1A-interacting protein 2 (Homo sapiens) (UniProt Q8NFQ8). The experiment can be described thus: LULL1 binders on small-molecule microarray, primary screen, cell lysate, human LULL1 lysate, 635/667 nm fluorescence (AID 1092).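 Note: probe is lysate of COS7 cells overexpressing human LULL1; score merges per-feature 667 nm fluorescence with signal-to-noise.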 Particulars: hLULL1 lysate binding, 635 nm fluorescence, higher = more signal.
Sequence of Torsin-1A-interacting protein 2 (Homo sapiens) (Q8NFQ8 whole entry, looked up): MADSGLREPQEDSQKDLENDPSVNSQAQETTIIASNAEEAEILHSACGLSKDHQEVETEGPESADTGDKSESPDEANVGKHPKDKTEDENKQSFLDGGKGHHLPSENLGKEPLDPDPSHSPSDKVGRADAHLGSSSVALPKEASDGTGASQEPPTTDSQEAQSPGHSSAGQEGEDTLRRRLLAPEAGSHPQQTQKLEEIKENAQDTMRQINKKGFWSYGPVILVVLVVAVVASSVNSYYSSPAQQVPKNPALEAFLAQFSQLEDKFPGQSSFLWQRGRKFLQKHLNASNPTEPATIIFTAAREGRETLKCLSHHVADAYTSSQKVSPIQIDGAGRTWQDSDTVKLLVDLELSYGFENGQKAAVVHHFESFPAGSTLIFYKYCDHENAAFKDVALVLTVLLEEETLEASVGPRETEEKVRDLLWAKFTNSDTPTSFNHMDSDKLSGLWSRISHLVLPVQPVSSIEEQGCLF
A short description of experiment [16]: E. coli growth modulation, two-sided OD650, primary screen, E. coli filamentation project, strain DRC41, 24 h (AID 1093).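 Note: MC1000 strain lacking acrAB efflux and sulA so SOS filamentation is blocked; test concentration not given here.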 The conditions noted are these: OD650, 24 h, higher = more signal, called active from +8 up or from −8 down.
Experiment [17] is described as follows: small-molecule microarray binders of probe aLefty2, primary screen, biochemical, biotinylated probe, 635/667 nm fluorescence (AID 1094).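 Note: score merges spot fluorescence near 667 nm with spot signal-to-noise ratio.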 The conditions noted are these: higher = more signal.
Experiment [18] relates to Noggin (protein binding on small-molecule microarray). Description: Noggin binders on small-molecule microarray, primary screen, biochemical, 635/667 nm fluorescence (AID 1095).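 Note: score merges 667 nm feature fluorescence with signal to noise over triplicate slides.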 Particulars: 635 nm fluorescence, higher = more signal.
Experiment [19] has as its target Neurogenic locus notch homolog protein 3 (Homo sapiens) (UniProt Q9UM47). The experiment can be described thus: NOTCH3 binders on small-molecule microarray, primary screen, biochemical, 635/667 nm fluorescence (AID 1096). The conditions noted are these: NOTCH3 binding, 635 nm fluorescence, higher = more signal.
Experiment [20] in a line: small-molecule microarray binders of probe aEGFR, primary screen, biochemical, biotinylated probe, 635/667 nm fluorescence (AID 1097).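 Note: probe is a biotinylated anti-EGFR antibody binding compounds printed on slides; score combines fluorescence near 667 nm and signal to noise of each spot.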 The conditions noted are these: higher = more signal.

Consider `COC(=O)[C@@H]1CC[C@H](C)[C@@H](c2ccc(Br)cc2)N1C[C@H](O)CN=[N+]=[N-]`, for which the composite z-score is -0.0566 in experiment [1]; 0.143 in [2]; -0.0925 in experiment [3]; 0.171 in experiment [4]; -0.0324 in experiment [5]; 0.374 in [6]. Besides, the composite z-score in experiment [7] is -0.0594; in experiment [9], -0.193; in experiment [10], 0.478; in [11] it was -0.164; in [15], 0.512; in experiment [17], -0.181. Further, the composite z-score in experiment [18] is -0.133; in [19] it was -0.0269; in [20] it was -0.139. Moreover, the z-score in experiment [8] is 0.348 (inactive); in experiment [12], -0.209 (inactive); in experiment [13], -4.62 (inactive); in experiment [14], -2.03 (inactive); in experiment [16], 0.449 (inactive).
For `O=C1C2=CC[C@H]3C(=O)N(c4ccc(F)cc4F)C(=O)[C@H]3[C@H]2[C@H](O)[C@@H]2O[C@H]12`, the composite z-score was -0.598 in [1]; 0.45 in experiment [2]; -0.116 in experiment [3]; 0.37 in experiment [4]; 0.291 in [5]; -0.0808 in experiment [6]. In addition, the composite z-score is 0.0508 in [7]; 1.14 in experiment [9]; -0.0994 in experiment [10]; 0.137 in experiment [11]; -0.034 in [15]; -0.124 in [17]. Moreover, the composite z-score in [18] is 0.526; in [19], 0.634; in [20], -0.0967. The z-score in experiment [8] was 0.264 (inactive); in experiment [12], -0.892 (inactive); in experiment [13], 0.151 (inactive); in experiment [14] it was 0.0688 (inactive); in [16], 0.601 (inactive).
As for `COc1cccc([C@H](O)Cn2cc(-c3ccc(CON=C(C)C)cc3)nn2)c1`, the composite z-score in experiment [1] was -0.131; in experiment [2], 0.173; in experiment [3], -0.0138; in experiment [4] it was 0.0967; in [5], -0.193; in experiment [6] it was -0.486. For the same molecule, the composite z-score in experiment [7] was 0.0451; in [9], 0.0775; in [10], -0.185; in experiment [11], 0.0112; in experiment [15], -0.441; in experiment [17] it was -0.0561. Further, the composite z-score in [18] was -0.197; in [19], -1.27; in experiment [20], 0.0709. Further, the z-score was -0.291 (inactive) in [8]; -0.733 (inactive) in experiment [12]; 0.16 (inactive) in experiment [13]; -0.625 (inactive) in [14]; 1.2 (inactive) in [16].
On to `COc1ccc(COC(=O)NN=C2C[C@@H](O)[C@@H](O)[C@@H]3[C@@H]4C(=O)N(C[C@@H]5CCCO5)C(=O)[C@@H]4CC[C@H]23)cc1`, for which the composite z-score was 0.467 in experiment [1]; 0.326 in [2]; -0.076 in experiment [3]; -0.302 in experiment [4]; -0.467 in experiment [5]; -0.234 in experiment [6]. For the same molecule, the composite z-score in experiment [7] was -0.563; in experiment [9], 0.162; in experiment [10] it was 0.0106; in [11], -0.478; in experiment [15], 0.43; in [17], 0.258. The figures for the composite z-score in experiment [18], in experiment [19] and in [20] were -0.809, -0.398 and -0.211, respectively. Besides, the z-score was -0.249 (inactive) in [8]; -0.0944 (inactive) in experiment [12]; 0.247 (inactive) in [13]; -0.0457 (inactive) in experiment [14]; -0.5 (inactive) in experiment [16].
Regarding `CC(C)=NOC(C)CN1CCCCc2nc(C)c(C)cc21` (stereo not given), the composite z-score in [1] is -0.216; in experiment [2], 0.927; in experiment [3], -0.0858; in [4], 0.0948; in experiment [5], -0.134; in experiment [6], 0.152. Moreover, the composite z-score in [7] was 0.093; in [9] it was 0.142; in [10], 0.0695; in experiment [11] it was 0.434; in [15], 1.04; in experiment [17], -0.0441. Also, the composite z-score in experiment [18] was 0.634; in experiment [19], -0.0247; in [20], -0.027. The z-score is 0.265 (inactive) in experiment [8]; -0.139 (inactive) in experiment [12]; -0.104 (inactive) in [13]; -0.0334 (inactive) in experiment [14]; 0.194 (inactive) in experiment [16].
